Compound activity: PubChem, National Center for Advancing Translational Sciences (NCATS)
NPC1 prom act: activates the NPC1 promoter; Huh7 NPC1 promoter luciferase reporter, 24 h; Potency, µM (series often up to 9.22 µM), hits mostly activators; 2.4% of 320,000 active; note: nearly all actives have a fitted effect of over 60% in size
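Readout is luciferase luminescence, reflecting NPC1 promoter activation in stably transfected Huh7 cells after 24 h compound exposure at 37 °C in reduced-serum medium with 10% FBS.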
ELG1 genotox: genotoxicity induction in ELG1-luciferase HEK293T cells. HEK293T ELG1-luciferase reporter, luminescence, 16 h. 1.3% of 330,000 active. Potency, µM (titrated, usually from 46 µM), hits mostly activators. AID 504466; note: nearly all actives have a fitted effect of over 60% in size
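Cells (2,000/well) expressing the ELG1-luciferase fusion are dosed by pin tool and kept 16 hr at 37 °C, 5% CO2. Signal comes from ONE-Glo luciferase reagent after 30 min at room temperature.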
KinaseGlo FLuc: blocks Kinase-Glo luciferase, a counter-screen artifact | Q27757 | Kinase-Glo luciferase, ATP luminescence, 8 min | Potency, µM (highest dose often 38.3 µM), hits mostly inhibitors | 0.28% of 200,000 active; note: nearly all actives have a fitted effect of over 60% in size
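Compounds were added to a substrate mix at pH 7.2 (50 mM imidazole, 10 uM ATP, within the enzyme's linear range), followed by Kinase-Glo detection reagent; luminescence was measured after 8 minutes at ambient temperature.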
SMN2 splice up: enhancers of SMN2 splice variant expression; HEK293 SMN2-luciferase splicing reporter, luminescence, 30-36 h; Potency, µM (highest dose often 46.1 µM), usual class: activators; 2.8% of 210,000 active; AID 1458; note: nearly all actives have a fitted effect of over 55% in size
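qHTS luciferase splicing reporter: luminescence rises when SMN2 exon 7 is included in transfected HEK293 cells. Compound exposure lasted 30-36 h at 37C, with 4.5 mM final sodium butyrate as control, followed by a ONE-Glo read.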
FLuc modulator: inhibits or activates purified firefly luciferase, miR-21 counter-screen. 6.9% of 360,000 active. Potency, µM (series often up to 57.5 µM), most hits filed as inhibitors. P08659. AID 588342. purified FLuc, Km substrates, luminescence inhibition; note: nearly all actives have a fitted effect of over 55% in size
Target sequence (P08659 whole entry, looked up): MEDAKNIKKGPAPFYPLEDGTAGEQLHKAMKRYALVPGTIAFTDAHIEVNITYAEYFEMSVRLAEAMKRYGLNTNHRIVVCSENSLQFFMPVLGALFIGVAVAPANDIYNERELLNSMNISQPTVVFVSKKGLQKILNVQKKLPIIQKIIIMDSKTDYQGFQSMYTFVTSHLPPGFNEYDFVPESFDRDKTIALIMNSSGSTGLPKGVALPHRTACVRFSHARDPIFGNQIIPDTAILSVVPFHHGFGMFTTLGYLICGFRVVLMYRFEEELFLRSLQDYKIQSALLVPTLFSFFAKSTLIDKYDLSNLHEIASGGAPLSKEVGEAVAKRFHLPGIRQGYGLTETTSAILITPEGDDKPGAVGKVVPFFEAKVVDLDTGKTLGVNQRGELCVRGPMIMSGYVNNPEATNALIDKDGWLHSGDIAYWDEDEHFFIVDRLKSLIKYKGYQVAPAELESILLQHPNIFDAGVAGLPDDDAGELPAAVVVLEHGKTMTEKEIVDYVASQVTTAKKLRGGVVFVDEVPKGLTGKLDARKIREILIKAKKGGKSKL
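Biochemical qHTS of compounds, final roughly 60 µM downward over six points, against 10 nM purified firefly luciferase using Km concentrations of substrates (10 uM D-luciferin, 10 uM ATP) in Tris acetate pH 7.5 buffer; luminescence output.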
Rab9 promoter act: activates the Rab9 promoter | Huh7 Rab9 promoter-luciferase reporter, luminescence, 24 h | Potency, µM (doses to about 9.22 µM), most hits filed as activators | 2.8% of 320,000 active; note: nearly all actives have a fitted effect of over 60% in size
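Huh7 cells stably carrying Rab9 promoter–luciferase reporter, plated 1500 cells/well, compound added after 2 h and incubated 24 h at 37 °C; luciferase luminescence then read after 10 min with detection reagent.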
A number is an active result; . = inactive; ? = inconclusive; / = not tested or not shown; [ ] = another dose, or the depositor's remark. Shown are actives, neighbours in structure and some others; about 7.4% of the full set was active somewhere. Calls come from the whole dose curve; as a rule, active = well fitted curve in the direction sought with a large enough effect; inconclusive = small, poorly fitted or top-dose-only effect, or another doubt; inactive = no such curve, though single readings can be large; an effect the other way counts as inactive or inconclusive.

SMILES	NPC1 prom act	ELG1 genotox	KinaseGlo FLuc	SMN2 splice up	FLuc modulator	Rab9 promoter act
CC1CCN(C(=O)CCc2nnc(-c3ccccc3)o2)CC1	?	?	.	/	15µM	?
COC(=O)c1ccccc1NC(=O)Nc1cc(C)ccn1	.	.	?	.	.	.
Fc1ccccc1Cn1nnc(-c2ccc3c(c2)OCO3)n1	2µM	?	.	13µM	2.1µM	1.1µM
CCOC(=O)/C(C#N)=C/c1ccc(N2CCN(C)CC2)cc1	.	.	.	.	27µM	.
COCCCNC(=O)CSc1nc2cc3c(cc2c(=O)n1CCCC(=O)NCc1ccc2c(c1)OCO2)OCO3	/	/	/	/	.	/
CCOC(=O)c1ccc(N/C=C/C(=O)C(C)(C)C)cc1	3.55µM	?	.	?	3.01µM	3.55µM
Cn1c(/N=C/c2ccc3c(c2)OCO3)nc2ccccc21	.	.	11µM	.	0.24µM	.
Cc1ccn2cc(-c3cccc(NS(C)(=O)=O)c3)nc2c1	3.2µM	?	.	/	6.7µM	2.5µM
O=C(Nc1ccc(N2CCOCC2)cc1)c1cc2c(s1)CCCCC2	.	.	.	.	19µM	.
O=C(NC(Cc1ccccc1)c1nc2ccccc2[nH]1)c1ccc(Cl)c([N+](=O)[O-])c1 (stereo not drawn)	.	.	/	/	.	.
COc1cc(-c2nc(-c3cccc(Cl)c3)c(-c3ccccc3)[nH]2)cc(OC)c1OC	/	/	/	.	.	/
Cc1c(Cl)cccc1-c1ccc(C(=O)Nc2ccc(F)cc2)o1	/	/	/	.	?	/
C=CCn1c(C)cc(C(=O)COC(=O)CNC(=O)c2ccccc2)c1C	.	.	.	.	13µM	.
CCOc1ccc2nc3sc(C(=O)N4CCOCC4)c(N)c3cc2c1	0.56µM	.	.	1.3µM	1.5µM	0.56µM
COc1ccc(N=C2O/C(=C/c3sc(=S)n(CC4CCCO4)c3O)N=C2C#N)cc1 (stereo not drawn)	.	.	/	/	2.4µM	.
Cc1cc2nc(N3CCN(C(=O)c4cccs4)CC3)sc2cc1C	3.98µM	.	/	/	?	2.82µM
Cc1ccc(Nc2nc(-c3ccc(F)cc3)cs2)nc1	3.55µM	?	/	/	4.26µM	3.98µM
Cc1ccc(-c2noc(CCCc3ccccc3)n2)cc1	.	.	.	.	23.9µM	.
COC(=O)CCN1CCc2cc(N=Nc3ccc([N+](=O)[O-])cc3)ccc21	1.12µM	?	/	/	0.675µM	1.12µM
Clc1ccc(-c2cnc3n2CCC3)cc1	.	.	.	.	13.5µM	?
Cc1cc(/C=C(\C#N)C(=O)NCc2ccco2)c(C)n1C1CCCC1	?	?	.	.	6µM	?
Clc1ccccc1-c1nnc(-c2cccs2)o1	2.2µM	?	.	11µM	9.5µM	1.3µM
Cc1ccc(C(=O)Nc2scc(-c3ccccc3)c2C(=O)O)o1	.	.	.	.	15µM	.
Cc1cc(C)c(S(=O)(=O)N2CCCCC2CCNC(=O)C(=O)NCc2cccnc2)c(C)c1 (stereo not drawn)	.	.	/	/	.	.
NNC(=O)CS(=O)(=O)Nc1ncccn1	/	/	.[7.66 µM]	.[9.22 µM]	/	/
SMILES	NPC1 prom act	ELG1 genotox	KinaseGlo FLuc	SMN2 splice up	FLuc modulator	Rab9 promoter act
O=C(O)C(Cc1ccccc1)N1C(=O)/C(=C/C=C/c2ccco2)SC1=S (stereo not drawn)	.	.	/	/	?	.
CCOC(=O)COc1ccc2c(=O)c(-c3ccccc3)coc2c1	.	.	/	/	16.9µM	.
Clc1ccc(C2=NN=C3COc4ccccc4N3C2)cc1	.	.	.	.	.	.
C=CCNc1nc(-c2cccs2)c(CC(=O)O)s1	.	.	/	/	.	.
COc1ccccc1OCc1cc(C(=O)N2CCN(C)C(c3ccccc3)C2)no1 (stereo not drawn)	3.98µM	?	/	/	9.53µM	2µM
Cn1c2ccccc2c2cc(/C=N/NC(=O)c3ccc(O)cc3O)ccc21	.	.	/	/	?	.
CCc1ccccc1NC(=O)N1CC(C)Sc2ccccc21 (stereo not drawn)	/	/	/	/	.	/
CCOC(=O)c1cccc(NC(=O)C2CCN(S(=O)(=O)c3ccc4c(c3)oc(=O)n4C)CC2)c1	/	/	/	.	.	/
COc1ccccc1-c1cc(C(=O)Nc2ccccc2C(F)(F)F)no1	/	/	/	.	.	/
CCOC(=O)CCc1c(C)c2cc3c(c(C)c2oc1=O)OCN(CCc1ccccc1OC)C3	/	/	/	.	.	/
COc1cccc(NC(=O)CSc2nnc(COc3ccc4c(c3)CCCC4)o2)c1	.	.	.	.	21µM	.
CCOC(=O)N1CCN(C(=O)Cn2nc(C)n3nc(-c4ccc(CC)cc4)cc3c2=O)CC1	.	.	/	/	4.78µM	.
c1ccc(-c2csc(Nc3ncccn3)n2)cc1	0.63µM	1.3µM	.	2.5µM	0.6µM	0.35µM
O=C(CNC(=S)NC(=O)c1ccco1)c1ccccc1	?	.	.	.	12µM	.
Cn1c(/C=C/c2ccccc2)nc2ccccc2c1=O	?	.	/	/	?	?
Cc1cccc(-c2noc(-c3cc(C(C)C)[nH]n3)n2)c1	/	/	/	/	4.8µM	/
O=C(CCCCCNc1nc(=S)[nH]c2ccccc12)NCc1ccccc1Cl	.	.	.	.	.	.
O=C(O)CC(C(=O)O)N1C(=O)/C(=C/C=C/c2ccco2)SC1=S (stereo not drawn)	.	.	/	/	12µM	.
Cc1cccc(NC(=O)Nc2nnc(N(C)Cc3ccccc3)s2)c1	/	/	/	/	.	/
CC(C)CC(=O)NC1(C(F)(F)F)C(=O)N(CC(C)C)C2=C1C(=O)CC(C)(C)C2 (stereo not drawn)	.	.	.	.	.	.
CC1(C)CC(=O)C(N=Nc2ccc(S(=O)(=O)N3CCOCC3)cc2)=C(O)C1	.	.	/	/	.	.
O=C(Nc1ccc(OC(=O)c2ccco2)cc1)c1ccco1	.	.	12.6µM	.	4.78µM	.
CCOC(=O)C1=C(C)N=C2c3ccccc3C(=O)C2C1c1ccc(Cl)cc1 (stereo not drawn)	.	.	.	.	.	.
COc1ccc(-c2csc(NC(=O)c3ccccc3Br)c2C(=O)O)cc1	.	.	/	/	?	.
Cc1cc(-c2cc(N)n(-c3ccccc3)n2)c(C)n1C1CCCC1	3.55µM	?	.	.	6.01µM	1.58µM
Cc1cc(C)c(NC(=O)CN(C)S(=O)(=O)c2ccc3c(c2)CCC(=O)N3)c(C)c1	/	/	/	.	.	/
O=C(Cc1ccccc1)Nc1ccccc1C(=O)N1CCN(c2ccccc2)CC1	.	.	/	/	.	.
O=C(CN1C(=O)C2CCCCN2c2ccc(C(=O)N3CCCC3)cc21)NCc1ccc(F)cc1 (stereo not drawn)	/	/	/	/	.	/
Cc1ccsc1C(=O)NNC(=S)NCC(C)C	.	.	.	.	.	.
Nc1nc2ccc(N3CCOCC3)cc2s1	?	8.2µM	.	15.8µM	10.7µM	2.82µM
